Measured values: the supplement of paper PMC5736601
± gives the uncertainty stated by the source.

System: human primary fetal neurons
Experiment: surviving MAP-2+ neurons after FeSO4 challenge with drug pre-treatment, relative to untreated control (% of untreated control); higher = more neuroprotection against iron toxicity
Conditions: 10 µM; FeSO4 concentration 25-50 µM; 24 h
Procedure: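 Human fetal primary neurons (96-well, AIM-V serum-free medium) were pre-treated for 1 h with each NINDS Custom Collection II drug at 10 µM, then challenged with FeSO4 (25 or 50 µM). After 24 h they were fixed, stained with anti-MAP-2 and counted by automated imaging (ImageXpress/MetaXpress). MAP-2+ neuron counts were normalised to untreated control wells (100%); values are the mean of 1-4 independent experiments, each in quadruplicate.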

Going from `Cc1ccc(O)cc1.Cc1cccc(O)c1.Cc1ccccc1O` to `CN(C)CCOC(c1ccccc1)c1ccccc1.Cn1c(=O)c2[nH]c(Cl)nc2n(C)c1=O`, the “surviving MAP-2+ neurons” value rises from 6.04 ± 1.1 to 36.5 ± 5.3.
